Screening data from PubChem BioAssay.
An excerpt weighted towards active compounds, which were near 21% of everything screened.
CYP2C9 act: activators of human CYP2C9. recombinant CYP2C9, luciferin-H conversion, luminescence; hits give high values; factor 1 = untreated enzyme, 0 = blocked. activation factor at 5 µM. actives 1.4% (n = 96,000);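 active means activation factor of 2 or more for CYP2C9 at a 5 µM dose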;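 further: 0 = sulfaphenazole-blocked wells and 1 = vehicle-only wells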
MRP1 act: activators of MRP-1 | H69AR cells + doxorubicin, viability rescue, CellTiter-Glo | viability increase, % at 10 µM | actives 0.61% (n = 140,000) | AID 799;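 active means viability gain under doxorubicin at or above a set limit, the compound median plus 3 SD, cut at about 4.7% in these data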;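 further: MRP-1 overexpressing cells given doxorubicin 25 µM after compound pretreatment; 18-22 h compound pretreatment then 72 h with doxorubicin before readout; 0% = doxorubicin-only wells and 100% = vehicle-treated cells without doxorubicin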
CYP2C9 inhib: blocks human cytochrome P450 2C9. CYP2C9 Supersomes, luciferin-H conversion, luminescence. inhibition, % at 5 µM. actives 20% (n = 96,000);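 active means blocking of liver enzyme CYP2C9 beyond about 50% at 5 µM, limit read from the data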
MRP resist rev: reverses drug resistance mediated by MRP | H69AR cells + 2 uM doxorubicin, CellTiter-Glo, 72 h | actives 0.04% (n = 85,000) | differential viability (reversal), % at 10 µM;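 active means viability drop by adding the cancer drug above about 55%, with treated viability meeting a 40% cutoff, limit read from the data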;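 further: viability without doxorubicin minus viability with 2 µM doxorubicin for each compound; larger differential means the compound sensitizes cells more to doxorubicin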
CYP2C19 act: increases human CYP2C19 enzyme activity | P33261 | recombinant CYP2C19, luciferin-H EGE luminescence; hits give high values; 0 = fully inhibited enzyme, 1 = untreated enzyme | activation factor at 5 µM | 96,000 tested, under 10 active;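 active means activation factor of at least 2 at 5 µM in the primary screen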;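 further: 0 = wells with 2.5 mM tranylcypromine and 1 = vehicle-only wells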
Target sequence (P33261 whole entry, looked up): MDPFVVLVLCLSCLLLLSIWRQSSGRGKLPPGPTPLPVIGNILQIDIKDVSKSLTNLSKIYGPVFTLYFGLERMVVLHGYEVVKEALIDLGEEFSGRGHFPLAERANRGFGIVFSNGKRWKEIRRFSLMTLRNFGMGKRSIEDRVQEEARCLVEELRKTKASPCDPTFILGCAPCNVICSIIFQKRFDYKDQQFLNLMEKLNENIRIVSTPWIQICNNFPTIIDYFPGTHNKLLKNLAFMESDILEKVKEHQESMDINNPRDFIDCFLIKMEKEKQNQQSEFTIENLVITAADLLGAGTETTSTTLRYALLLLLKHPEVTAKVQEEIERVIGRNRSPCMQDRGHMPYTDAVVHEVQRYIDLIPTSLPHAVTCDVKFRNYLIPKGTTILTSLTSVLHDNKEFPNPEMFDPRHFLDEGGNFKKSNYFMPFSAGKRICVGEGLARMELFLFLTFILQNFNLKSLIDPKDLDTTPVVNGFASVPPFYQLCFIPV
CYP2C19 inhib: blocks human cytochrome P450 2C19; CYP2C19 Supersomes, luciferin-H EGE luminescence, 30 min; inhibition, % at 5 µM; actives 21% (n = 96,000); P33261; AID 778;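 active means CYP2C19 inhibition above a set limit at 5 µM in the primary screen, cut at about 50% in these data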;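 further: plate controls were negative control wells for no effect and 2.5 mM tranylcypromine positive control for full effect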
* marks the source's active call; other numbers are inactive results; · = no result shown.

SMILES | CYP2C9 act | MRP1 act | CYP2C9 inhib | MRP resist rev | CYP2C19 act | CYP2C19 inhib
CC(=O)Nc1ccc(S(=O)(=O)N2CCCN(S(=O)(=O)c3ccc(NC(C)=O)cc3)CC2)cc1 | 0.4 | -3.7 | 61.2* | -31.2 | 0.7 | 30.1
CCn1c(=O)c2c3c(sc2n2c(=S)[nH]nc12)CCC3 | 0 | -1.3 | 96.9* | -3.5 | 0.2 | 80.1*
Cc1ccccc1Cn1cc(NC(=O)c2nn(C)cc2Cl)cn1 | · | -0.1 | · | · | · | ·
COC(=O)c1ccc(COC(=O)CNC(=O)c2ccco2)cc1 | 0.9 | -0.6 | 14.3 | 3.7 | 0.9 | 11.5
Cc1[nH]c2ccc(C(=O)OCCN(C)C)cc2c1C | 0.8 | -0.4 | 23.3 | 1.6 | 0.1 | 85.5*
O=C1C2C3C=CC(CO)(O3)C2C(=O)N1c1ccccc1-c1ccccc1 (stereo not given) | 0.9 | -2.1 | 10.9 | -5.7 | 0.8 | 19.2
CCC(C(=O)NCc1ccc(F)cc1)N(Cc1ccco1)C(=O)c1snc(C(N)=O)c1N (stereo not given) | 0.5 | -1.0 | 50.3* | -5.3 | 0.4 | 57.8*
COc1ccccc1N1CCN(S(=O)(=O)c2cnc[nH]2)CC1 | 0 | -0.1 | 100.3* | -9.1 | 0.1 | 95.0*
CCOC(=O)c1c(C)c(C(=O)NCc2ccccn2)c(C)n1CC | 0.9 | -1.5 | 9.5 | 1.2 | 0.7 | 30.0
CC(NC(=O)Cc1cccs1)c1ccncc1 (stereo not given) | 0.3 | -1.1 | 66.0* | 10.8 | 0.4 | 63.7*
COc1ccc(CCNC(=O)c2c(O)c3c([nH]c2=O)CCCC3)cc1 | 0.6 | 0.3 | 38.1 | -3.2 | 0.8 | 19.4
Cc1ccc(SCC(=O)NCCSC(C)(C)C)cc1 | 0.6 | -1.0 | 38.5 | 10.6 | 0.7 | 33.6
COc1ccc(Cl)cc1NC(=O)CN1CCC(n2nnc3ccccc32)CC1 | · | -4.9 | · | 8.8 | · | ·
CC(CCc1ccccc1)NCc1ccncc1 (stereo not given) | 0.2 | -0.8 | 83.3* | -7.3 | 0 | 95.6*
CCOC(=O)N1CCN(C(=O)CSc2nc3c(cnn3-c3ccc(Cl)cc3)c(=O)[nH]2)CC1 | 0.3 | -4.0 | 67.5* | -8.6 | 1 | -4.1
COc1ccccc1CNC(=O)CCS(=O)(=O)c1cccs1 | 1.9 | -4.1 | -87.6 | 2.2 | 0.2 | 82.6*
C(=N\n1cnnc1)/c1ccc(OCc2ccccc2)cc1 | 0.2 | 0.8 | 81.0* | 5.2 | 0.3 | 70.4*
COc1ccc(S(=O)(=O)N2CCN(c3nc4ccccc4nc3-n3nc(C)cc3C)CC2)cc1 | 0.4 | -3.7 | 58.9* | 8.9 | 0.9 | 13.5
CCOC(=O)C(Sc1n[nH]c(N)n1)c1ccccc1 (stereo not given) | 0.8 | -1.6 | 18.8 | · | 0.8 | 16.6
C=CCNC(=O)NC(=O)CSc1nc2cc([N+](=O)[O-])ccc2n1-c1cccc(C(F)(F)F)c1 | · | -3.6 | · | · | · | ·
CCOCCOC(=O)c1ccc(-n2cncn2)nc1 | 0.8 | 0.0 | 18.2 | 3.7 | 0.4 | 61.3*
Cc1c(NC(=O)c2cnn3c2NC(c2ccc(Br)cc2)CC3C(F)(F)F)c(=O)n(-c2ccccc2)n1C (stereo not given) | · | -3.9 | · | 10.8 | · | ·
CCOC(=O)C1CCCN(c2nc(C)nc3c2oc2ccccc23)C1 (stereo not given) | 0.5 | -2.2 | 51.8* | 10.4 | 0.4 | 57.6*
CC1(C)CC(=O)C2=C(C1)OC(N)=C(C#N)C2c1ccsc1 (stereo not given) | 0.7 | -2.2 | 32.1 | 14.8 | 0.4 | 62.6*
N#CCSc1nnc(Cc2ccc3c(c2)OCO3)o1 | 1 | -1.1 | -1.1 | 10.9 | 0.8 | 15.5
SMILES | CYP2C9 act | MRP1 act | CYP2C9 inhib | MRP resist rev | CYP2C19 act | CYP2C19 inhib
CCc1nc2ccccc2n1Cc1cc(=O)n2cc(C)ccc2n1 | 0.6 | -2.4 | 35.9 | -11.4 | 0.8 | 16.5
O=C(c1cccs1)N1CCN(C/C=C/c2ccccc2)CC1 | 0.5 | -0.6 | 51.5* | 11.8 | 0.4 | 60.2*
Cc1ccc(S(=O)(=O)c2c(C)cc(C)nc2Oc2cccc(C)c2C)cc1 | 0.8 | -5.4 | 16.0 | · | 0.9 | 13.1
COc1ccc(NC(=O)COC(=O)CCCOc2ccc(Cl)cc2Cl)cc1Cl | · | 1.6 | · | · | · | ·
Cc1nc2c(c(=O)n1CCC1=CCCCC1)c1nc3ccccc3nc1n2/N=C/c1ccccc1 | 0.6 | 0.1 | 35.1 | -1.6 | 0.9 | 8.6
O=C(COc1ccc(-n2cnnn2)cc1)NCCc1ccc(F)cc1 | 0.9 | 0.2 | 10.8 | 8.0 | 1 | 4.4
CCOc1ccc(CN(C)CC(=O)Nc2ccc(N3CCOCC3)cc2)cc1OC | · | 0.0 | · | · | · | ·
CCCCOc1ccc(/C=N/NC(=O)c2csc(C)c2C)cc1 | 0.4 | 0.1 | 60.0* | · | 0.3 | 65.4*
